Test results published in PubChem BioAssay AID2685 (National Center for Advancing Translational Sciences (NCATS), 2010).
The campaign covered roughly 320,000 compounds. About 2,100 (0.66%) were called active. Inconclusive results (about 53%) are left out. Calls come from the whole dose curve; as a rule, active = well fitted inhibition curve with a large enough effect in the signal ratio, with a control signal flat (not every such curve was filed as active); inconclusive = small, poorly fitted or top-dose-only effect, or effect the other way, or a change in a side signal; inactive = flat fitted curve, though single readings scatter; the % refers to the signal ratio. The full list was thinned out, with actives kept by preference.

Test: qHTS Assay for Lipid Storage Modulators in Drosophila S3 Cells;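 for cell number change: cells counted by Cell Tracker Red CMTPX staining in the red channel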; for lipid storage change, negative = inhibition: % is set by controls: 0 for no effect and ±100 for the full control effect
Details: BODIPY lipid droplet fluorescence, 18-24 h, cells fed with added oleic acid; cell number change: measured here: cell count max response; series mostly up to 46.1 µM; lipid storage change, negative = inhibition: at the top concentration
Method in brief: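 Drosophila S3 cells got compounds at several concentrations plus oleic acid (400 uM solution). Laser-scanning cytometry with 488 nm excitation read lipid droplets at 500-530 nm and cells at 575-640 nm. Percent activity was relative to 20 uM Triacsin C.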
Potency is the fitted concentration of half-maximal effect.

SMILES | outcome | cell number change [%] | lipid storage change, negative = inhibition | Potency
O=[N+]([O-])/C=C/c1cn(Cc2ccccc2)c2ccccc12 |  |  |  | 10.3 µM (active)
CCOC(=O)C(O)(CC(=O)Nc1cc(F)ccc1C)C(F)(F)F (configuration not stated) |  | 6.77 | 7.55% (inactive) | 
O=C1S/C(=C\c2ccccc2)C(=O)N1CC(O)Cn1c2ccccc2c2ccccc21 (configuration not stated) |  | 8.53 |  | 9.2 µM (active)
O=S(=O)(Nc1ccc(-c2nc3ccccc3o2)cc1)c1ccccc1 | inactive | -16.6 |  | 
COC(=O)c1sc2ncccc2c1OCc1ccccc1Cl |  | -10.8 | -7.27% (inactive) | 
CC(=O)N1CCN(c2ccc(NC(=O)c3ccco3)cc2)CC1 | inactive | -9.52 |  | 
COc1ccc(CCNC(=O)C2CCN(S(=O)(=O)c3cnc[nH]3)CC2)cc1OC |  | 4.12 | 24.8% (inactive) | 
Cc1ccc(NS(=O)(=O)c2ccc(NS(=O)(=O)c3cccs3)cc2)cc1 | inactive |  |  | 
CCOC(=O)N1CCN(C(=O)c2oc3ccc(S(=O)(=O)N4CCCCC4)cc3c2C)CC1 |  |  | 14% (inactive) | 
N=c1n(CCN2CCCC2)c2ccccc2n1CC(O)c1ccco1 (configuration not stated) |  | 7.5 |  | 23.1 µM (active)
COCCNS(=O)(=O)c1ccc(F)c(OC)c1 |  | 2.25 |  | 20.6 µM (active)
Oc1ccccc1Oc1ncc(Br)c(Cl)n1 |  | 10.9 | 12.3% (inactive) | 
C=CCNC(=S)NNC(=O)c1ccc(Br)cc1 |  | -6.86 | -0.112% (inactive) | 
O=C(Nc1ccc(N2CCCC2)c(Cl)c1)c1ccco1 |  | -15.9 | 15.6% (inactive) | 
O=C(COC(=O)c1cccc(S(=O)(=O)N2CCOCC2)c1)Nc1ncc(C(F)(F)F)cc1Cl |  | -11.5 |  | 23.1 µM (active)
O=C(Nc1ccccc1C(=O)NCCCN1CCOCC1)c1ccc(F)cc1F | inactive | 3.6 |  | 
Cc1cc(NC(=O)CSc2nc(=O)n3cc(Cl)ccc3n2)no1 |  | 13.5 | 0.863% [at 0.0737 µM] (inactive) | 
Cc1ccc(-c2nc(CSc3nc4ccccc4c(=O)n3C)cs2)cc1 | inactive | 13.2 |  | 
COc1ccc(-c2ccc(SCC(=O)N3c4ccccc4CC3C)nn2)cc1OC (configuration not stated) | inactive |  |  | 
CCC1(C)CC(CC(=O)O)(c2ccccc2OC)CCO1 (configuration not stated) |  | -13.5 |  | 29.1 µM (active)
O=C(NC(=S)NCc1ccco1)c1ccccc1 | inactive | 2.74 |  | 
CCC(C)(C)NC(=O)C(c1ccc(F)cc1)N(CCOC)C(=O)CCC(=O)Nc1nccs1 (configuration not stated) |  | 3.04 |  | 14.6 µM (active)
O=C(NCCc1ccncc1)Nc1ccc(F)cc1 |  | 5.19 | -6.04% (inactive) | 

SMILES | outcome | cell number change [%] | lipid storage change, negative = inhibition | Potency
CC(=O)Nc1ccc(OCCCNC(=O)c2c(-c3ccccc3)noc2C)cc1 | inactive | -3.99 |  | 
CCc1ccc(C(=O)c2cnc3ccc(OC)cc3c2N2CCN(CC)CC2)cc1 |  | -13.9 | -4.3% (inactive) | 
CCOC(=O)c1c2c3c(cccc3n(C)c1=O)C(=O)c1ccccc1-2 |  | -24.8 |  | 13 µM (active)
CCOC(=O)c1cc(CC)sc1/N=C/c1c(O)ccc2ccccc12 |  | 1.95 | 21.6% (inactive) | 
CNC(=O)/C(=C\c1cccc(Oc2ccccc2)c1)NC(=O)c1ccccc1 |  | 2.1 | -0.332% (inactive) | 
Cc1ccc(N=Nc2ccc(C)cc2NC(=O)Nc2ccccc2F)cc1 |  | 4.52 | -11.3% (inactive) | 
Cc1ccc(Sc2ncccc2[N+](=O)[O-])cc1 |  | -12.8 | -8.13% (inactive) | 
O=S1(=O)CC/C(=N\O)c2ccccc21 |  | 0.644 | 5.13% (inactive) | 
COc1ccc(N2CCN(C(=O)c3ccc4c(=O)n(CCc5ccc(OC)c(OC)c5)c(=O)[nH]c4c3)CC2)cc1 | inactive | -0.645 |  | 
CCOC(=O)c1oc2ccccc2c1COC(=O)CNC(=O)c1ccccc1 |  | -8.09 | -1.38% (inactive) | 
CCOC(=O)N1CCc2c(sc3nc(SC(C)C)n(N)c(=O)c23)C1 |  | -1.6 | -13.4% (inactive) | 
Cc1cc(C)c(S(=O)(=O)Nc2nnc(C)s2)c(C)c1 |  | -0.995 | -4.87% (inactive) | 
COc1ccc(CNC(=O)C2=CC(c3ccc(OC)c(OC)c3)=NS(=O)(=O)N2C)cc1 |  | -8.36 | -14.8% (inactive) | 
Cn1c(NC(=O)/C=C/c2c(F)cccc2Cl)cc(=O)n(C)c1=O | inactive | 12.8 |  | 
Cc1ccc(-c2nc(C#N)c(NCCN3CCCCC3)o2)cc1 | inactive | 1.25 |  | 
O=C(c1ccc(F)cc1)C1CCN(C(=O)Nc2ccc(F)cc2F)CC1 |  | 14.5 | 12.9% (inactive) | 
COCCNC(=O)CSc1nc2ccccc2c(=O)n1CCC(=O)NCCc1ccc(OC)c(OC)c1 |  | -7 | -6.85% (inactive) | 
CS(=O)(=O)c1ccc2nc(NC(=O)Nc3cccc(Cl)c3)sc2c1 |  | 10.2 |  | 16.4 µM (active)
COc1ccc(NCc2nnc(SCC(=O)NCc3ccco3)n2-c2ccccc2OC)cc1 |  | 13.6 | 4.09% (inactive) | 
CC12CN3CC(C)(CN(C1)C3c1ccc(Cl)cc1)C2 (configuration not stated) | inactive | -7.54 |  | 
CN(/N=C/c1cc(Cl)ccc1O)C1=NS(=O)(=O)c2ccccc21 |  | 12.6 |  | 3.66 µM (active)
N=c1c(C(=O)NCCc2ccccc2)cc2c(=O)n3ccccc3nc2n1CCCN1CCOCC1 |  | -19 |  | 6.51 µM (active)
Cc1ccc(S(=O)(=O)CC2CSc3nc(N)cc(=O)n32)cc1 (configuration not stated) |  | 2.18 | -8.79% (inactive) | 

SMILES | outcome | cell number change [%] | lipid storage change, negative = inhibition | Potency
Cc1cc(=O)oc(C)c1C(=O)Nc1ccc(Cl)cn1 |  | 1.04 | -4.54% (inactive) | 
Clc1ccc(CSc2ccc(-c3ccco3)nn2)cc1 |  |  | 0.428% (inactive) | 
O=C(Nc1ccc(S(=O)(=O)N2CCCCC2)cc1)C1CC1 |  | 19.3 | 11.8% (inactive) | 
C=CC(C)N1C(=O)S/C(=C\c2ccc(N3CCOCC3)cc2C)C1=O (configuration not stated) |  |  |  | 4.11 µM (active)
CCOc1cc(C2C(C#N)=C(N)SC(N)=C2C#N)ccc1OCCN1CCOCC1 | inactive |  |  | 
OCCC1CN(Cc2nc3c(s2)CCCC3)CCN1Cc1ccccc1 (configuration not stated) |  | 17.4 | 8.62% (inactive) | 
CC(C(=O)N1CCc2ccccc21)N1CCc2ccccc2C1 (configuration not stated) | inactive | -14.5 |  | 
CC(=O)Nc1nc(-c2cccs2)cs1 |  | -17 | 11.7% (inactive) | 
COc1ccc(S(=O)(=O)N2CCCCC2)cc1NC(=O)CSc1nccn1C | inactive | -6.22 |  | 
O=C(Nc1cccc(Cl)c1)c1cc2c(=O)n3ccccc3nc2s1 |  | 1.29 | -9.52% (inactive) | 
COCCc1nn2c(=O)cc(COC(=O)c3cc(OC)c(OC)c(OC)c3)nc2s1 |  |  | -24.2% (inactive) | 
CCO[C@H]1OC(C(=O)N2CCN(C)CC2)=C[C@@H](C2CC2)[C@@H]1CCCO |  |  | -7.66% (inactive) | 
O=C(N/N=C/c1ccncc1)c1ccc2c(c1)OCO2 |  | -3.13 | 5.26% (inactive) | 
COc1ccc(/C=C/c2nc(-c3ccccc3)cc(=O)[nH]2)cc1 |  | -10.9 | -10.7% (inactive) | 
CCCCCCCCCCOC(=O)c1csc2nnsc12 |  | 6.22 | 2.92% (inactive) | 
COC(=O)[C@@H](NC(=O)NCc1cccc(OC)c1)C(C)C |  | -13.3 | 10.7% (inactive) | 
CCOC(=O)CC1(c2ccccc2)CCOC(C)(C)C1 (configuration not stated) |  | 5.31 | -20% (inactive) | 
O=C(Nc1nc2ccccc2[nH]1)c1cccc([N+](=O)[O-])c1 |  | -8.28 | 5.31% (inactive) | 
CCOC(=O)c1nc(C)n(-c2ccc(Cl)cc2Cl)n1 | inactive |  |  | 
O=C(O)CCCC(=O)Nc1nc(-c2ccc(F)cc2)cs1 | inactive |  |  | 
CC1(C(=O)NC2CCCCCCC2)CCC(=O)N1Cc1ccco1 (configuration not stated) |  | 2.23 | -0.266% (inactive) | 
c1ccc(-c2cn(C[C@H]3CC[C@@H]([C@@H]4CC[C@H](Cn5cc(-c6ccccn6)nn5)O4)O3)nn2)nc1 |  | 28.2 | 7.69% (inactive) | 
O=C(CNS(=O)(=O)c1ccc(Br)s1)NC1CCCc2ccccc21 (configuration not stated) |  | -8.37 | 19% (inactive) | 

SMILES | outcome | cell number change [%] | lipid storage change, negative = inhibition | Potency
Cc1cc(NC(=O)CCC(=O)N(CC(=O)NCC2CCCO2)c2ccccc2C)no1 (configuration not stated) |  | 5.33 | 6.36% (inactive) | 
CC1(C)C([N+](=O)[O-])C(c2ccc(F)cc2)NC(c2ccc(F)cc2)C1[N+](=O)[O-] (configuration not stated) |  | 2.48 | 9.03% (inactive) | 
COc1ccc(/C=N/NC(=O)c2cccnc2)cc1CN1CCN(c2ccc(F)cc2)CC1 |  | 3.44 | -2.21% (inactive) | 
Fc1ccc(-n2ncc3c(SCc4cccnc4)ncnc32)cc1 |  | -12.6 |  | 23.1 µM (active)
NC(=O)CS(=O)(=O)c1ccc(Cl)cc1 |  | 0.328 | -4.86% (inactive) | 
COc1ccc(Cl)cc1NC(=O)C(C)OC(=O)C1=NNC(=O)CC1 (configuration not stated) |  | -0.986 | 13.5% (inactive) | 
O=[N+]([O-])c1ccc(N2CCN(CCO)CC2)cc1Sc1nc2ccccc2[nH]1 |  | -10.6 | -5.35% (inactive) | 
O=C(c1ccco1)N1CCN(c2cc(=O)n(-c3ccc(Cl)cc3)c(=O)[nH]2)CC1 |  |  | -21.2% (inactive) | 
O=C1/C(=N\S(=O)(=O)c2cccs2)C([n+]2cccc(Cc3ccccc3)c2)=C([O-])c2ccccc21 |  | -9.11 |  | 20.6 µM (active)
Cc1c(C(=O)NCCO)sc2nc3n(c(=O)c12)CCC3 |  | 20 | -0.957% (inactive) | 
O=C(NCCc1ccc(Cl)cc1)Nc1ccc(F)cc1 |  | -2.02 | -17.8% (inactive) | 
CC(=O)NNC(=O)CCn1c2c(c3ccccc31)CCCC2 |  | 1.32 | -7.9% (inactive) | 
O=C(COc1ccc([N+](=O)[O-])cc1)Nc1ccc(NC(=O)c2ccccc2)cc1 |  | -8.36 | 8.49% (inactive) | 
O=C(O)C1C2C=CC(O2)C1C(=O)Nc1ccc(S(=O)(=O)N2CCc3ccccc32)cc1 (configuration not stated) |  | -9.33 | 18.4% (inactive) | 
N/C(=N\OC(=O)c1cccc2ccccc12)c1ccc(Br)cc1 |  | 18.1 |  | 10.3 µM (active)
CC1(C)CC(=O)C2=C(C1)N=C1SCCC(=O)N1C2c1ccccc1 (configuration not stated) |  | 9.02 | 18.4% (inactive) | 
COc1ccc(CNc2nnnn2C)c(OC)c1 |  | -2.1 |  | 0.651 µM (active)
Cc1nnc(NC(=O)Cn2nc(C)c3ccccc3c2=O)s1 |  | 9.11 | 3.77% (inactive) | 
COCCN(C(=O)CCC(=O)Nc1nccs1)C(C(=O)NC(C)(C)C)c1ccc(F)cc1 (configuration not stated) |  | 9.66 | -2.68% (inactive) | 
COC(=O)c1c(NC(=O)CCl)sc(C(=O)N2CCOCC2)c1C |  | -18.1 |  | 0.651 µM (active)
CN(C)CCOc1ccc(C(C)(C)c2ccccc2)cc1 | inactive | 10.7 |  | 
CCOc1ccccc1N1C(=O)c2ccc(S(=O)(=O)c3ccc(C(=O)O)cc3)cc2C1=O |  | 24.2 | 25.3% (inactive) | 
CCOc1ccc(CCNC(=O)C2CCN(c3nn4c(=O)cc(C)nc4s3)CC2)cc1OCC |  | 3.17 |  | 5.8 µM (active)
